Only some compounds are listed: those with a hit (about 27% of all), similar ones and a draw of the others.
CYP2C9 inh: blockers of cytochrome P450 2C9 activity – biochemical, luminescence, ADME assay, primary screen | CYP2C9 Supersomes, luciferin-H conversion | 96,000 tested, 20% active | inhibition, % at 5 µM | P11712 | AID 777, 2007;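 active means blocking of liver enzyme CYP2C9 beyond about 50% at 5 µM, limit read from the data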
CYP2C19 act: human CYP2C19 activators, primary screen, biochemical, luminescence. Cytochrome P450 2C19 (Homo sapiens), P33261. AID 1025, 2008. activation factor at 5 µM. 96,000 tested, under 10 active. recombinant CYP2C19, luciferin-H EGE luminescence; hits give high values; 0 = fully inhibited enzyme, 1 = untreated enzyme;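 active means activation factor of at least 2 at 5 µM in the primary screen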;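 further: 0 = wells with 2.5 mM tranylcypromine and 1 = vehicle-only wells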
Target sequence (P33261 whole entry, looked up): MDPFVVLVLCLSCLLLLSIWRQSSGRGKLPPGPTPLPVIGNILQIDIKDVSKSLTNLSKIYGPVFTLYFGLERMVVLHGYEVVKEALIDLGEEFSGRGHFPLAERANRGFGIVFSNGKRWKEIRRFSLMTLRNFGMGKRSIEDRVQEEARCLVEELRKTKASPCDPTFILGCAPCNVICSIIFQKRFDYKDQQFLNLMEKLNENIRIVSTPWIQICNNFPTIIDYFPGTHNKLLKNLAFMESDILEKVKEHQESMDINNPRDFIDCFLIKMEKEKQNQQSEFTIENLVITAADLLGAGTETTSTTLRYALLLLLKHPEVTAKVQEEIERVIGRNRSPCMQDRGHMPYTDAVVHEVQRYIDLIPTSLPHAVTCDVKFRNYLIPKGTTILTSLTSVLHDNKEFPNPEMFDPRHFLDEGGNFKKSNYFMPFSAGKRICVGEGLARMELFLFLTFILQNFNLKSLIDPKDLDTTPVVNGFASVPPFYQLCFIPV
Cav32 inh: Cav3.2 calcium influx blockers – cell-based, Fluo-4 calcium fluorescence, FDSS, MLSMR library, primary screen; Voltage-dependent T-type calcium channel subunit alpha-1H (Homo sapiens), O95180; Cav3.2-expressing cells; hits give low values; B-score at 10 µM; 100,000 tested, 4% active; AID 449739, 2010;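 active means single-dose well whose peak fluorescence ratio is a statistical outlier from its plate by either plate-standardised score or position-corrected B-score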
CYP2C9 act: human CYP2C9 activators, primary screen, biochemical, luminescence; recombinant CYP2C9, luciferin-H conversion; hits give high values; factor 1 = untreated enzyme, 0 = blocked; 96,000 tested, 1.4% active; Cytochrome P450 2C9 (Homo sapiens), P11712; AID 1024, 2008; activation factor at 5 µM;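 active means activation factor of 2 or more for CYP2C9 at a 5 µM dose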;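 further: 0 = sulfaphenazole-blocked wells and 1 = vehicle-only wells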
CYP2C19 inhib: blockers of cytochrome P450 2C19 activity – biochemical, luminescence, ADME assay, primary screen; inhibition, % at 5 µM; 96,000 tested, 21% active; CYP2C19 Supersomes, luciferin-H EGE luminescence, 30 min;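 active means CYP2C19 inhibition above a set limit at 5 µM in the primary screen, cut at about 50% in these data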;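 further: plate controls were negative control wells for no effect and 2.5 mM tranylcypromine positive control for full effect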
* hit, by the source's call.

Screening Cc1ccc(NC(=O)Nc2ncccc2C)cc1 returned CYP2C9 inh 0.3, CYP2C19 act 0.8, Cav32 inh -2.49, CYP2C9 act 1 and CYP2C19 inhib 21.0.
`NS(=O)(=O)c1cccc2cccnc12` gave CYP2C9 inh -45.1, CYP2C19 act 0.9, Cav32 inh -0.0854, CYP2C9 act 1.5 and CYP2C19 inhib 9.5.
Screening CC(C)NC(=O)c1ccc(CS(=O)(=O)c2ccc(Br)cc2)o1 returned CYP2C9 inh 46.4, CYP2C19 act 0.9, Cav32 inh 0.012, CYP2C9 act 0.5 and CYP2C19 inhib 12.9.
Screening COc1cccc(NC(=O)Cn2cc(C#N)c3ccccc32)c1 returned Cav32 inh -2.71.
For O=C(O)c1cc(C(F)(F)F)nc2ccccc12 the results were Cav32 inh 0.214.
`O=C(COC(=O)c1ccccc1NC(=O)c1ccco1)Nc1ccc2c(c1)OCO2` gave CYP2C9 inh 58.3*, CYP2C19 act 0.8, Cav32 inh -0.0272, CYP2C9 act 0.4 and CYP2C19 inhib 17.2.
For COCCNC(=O)C1CC(c2cccc([N+](=O)[O-])c2)=NO1 (stereo not drawn) the results were CYP2C9 inh -19.9, CYP2C19 act 1.1, Cav32 inh 0.105, CYP2C9 act 1.2 and CYP2C19 inhib -5.5.
For COc1ccc(OC)c(NC(=O)C2C3C=CC(C3)C2C(=O)NCc2ccccn2)c1 (stereo not drawn) the results were CYP2C9 inh 14.2, CYP2C19 act 0.7, Cav32 inh 0.541, CYP2C9 act 0.9 and CYP2C19 inhib 28.8.
Screening CC(C)CC(c1nnnn1Cc1ccccc1)N1CCC(C(N)=O)CC1 (stereo not drawn) returned Cav32 inh 0.588.
Screening O=c1oc2c(CN3CCCCCC3)c(O)ccc2cc1-c1nc2ccccc2[nH]1 returned CYP2C9 inh 18.6, CYP2C19 act 0.9, CYP2C9 act 0.8 and CYP2C19 inhib 11.3.
`COc1ccc(C2N(S(=O)(=O)c3ccc(C)cc3)CCN2S(=O)(=O)c2ccc(C)cc2)cc1` gave CYP2C9 inh 90.2*, CYP2C19 act 0, Cav32 inh -2.72, CYP2C9 act 0.1 and CYP2C19 inhib 95.9*.
Cc1cc2ncn(C(=O)c3c(-c4c(Cl)cccc4Cl)noc3C)c2cc1C was read as CYP2C9 inh 68.7*, CYP2C19 act 0.3, Cav32 inh -0.554, CYP2C9 act 0.3 and CYP2C19 inhib 72.1*.
Screening CCOC(=O)c1ccc(NC(=O)CCOc2ccccc2)cc1 returned CYP2C9 inh 55.3*, CYP2C19 act 0.9, Cav32 inh -2.16, CYP2C9 act 0.4 and CYP2C19 inhib 12.2.
For O=C(Cc1cccc2ccccc12)N1CCCc2ccccc21 the results were CYP2C9 inh -132.4, CYP2C19 act 0.6, Cav32 inh -4.49*, CYP2C9 act 2.3* and CYP2C19 inhib 43.1.
`Cc1occc1C(=O)NCCCCc1ccccc1` gave CYP2C9 inh 41.3, CYP2C19 act 0.6, Cav32 inh -0.0375, CYP2C9 act 0.6 and CYP2C19 inhib 39.5.
CCN(CC)C(=O)CSc1ncnc2sc(-c3ccccc3)cc12 was read as CYP2C9 inh 92.9*, CYP2C19 act 0, Cav32 inh -3.75, CYP2C9 act 0.1 and CYP2C19 inhib 96.6*.
Screening CC1CCN(C(=O)CSc2nnc(CNC(=O)COc3ccc(Cl)cc3)o2)CC1 returned CYP2C9 inh 57.3*, CYP2C19 act 0.3, Cav32 inh -0.729, CYP2C9 act 0.4 and CYP2C19 inhib 67.2*.

Screens: PubChem BioAssay, several laboratories
